A selection: hits, their analogues and other compounds. The true share with any hit is near 19%.
Shiga toxin inh = blocks Shiga toxin action in Vero cells. actives 9.2% (n = 290,000). Vero cells, Shiga toxin protein synthesis inhibition reporter. AID 2315. inhibition, % at 38.7 µM; in the data active = inhibition mostly above about 28%, no sharp cut-off; inactive = mostly below about 43%; note: 0% is about no effect
Pf growth 96h = inhibits malaria parasite growth, 96 h | P. falciparum luciferase reporter growth, 96 h | Potency, µM (highest dose often 28.7 µM), for the others: top-dose activity change, negative = inhibition, usual class: inhibitors | actives 6.9% (n = 320,000); note: potency is the fitted concentration of half-maximal effect; % is set by controls: 0 for no effect and ±100 for the full control effect
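Infected RBCs, 2% Hct / 0.05% parasitemia final; luciferase-reporter P. falciparum; cpd 96 h, 37 C, 5% CO2; luciferase detection reagent; luminescence.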
Pf growth 48h = inhibits P. falciparum growth in the first generation, 48 h | P. falciparum luciferase growth in erythrocytes, 48 h | Potency, µM (top dose mostly 28.7 µM), for inactives: at the highest dose activity change, negative = inhibition, usual class: inhibitors | actives 5.9% (n = 310,000); note: potency is the fitted concentration of half-maximal effect; % is set by controls: 0 for no effect and ±100 for the full control effect
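First compound was added to culture medium, then infected red cells at 0.1% parasitemia and 2% hematocrit (final). After incubation at 37 C under 5% CO2, luciferase detection reagent was dispensed and light output recorded.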
LASV entry inh = inhibitors of Lassa virus binding or cell entry; Lassa virus pseudotype entry inhibition, cell reporter; Potency, µM (series often up to 37.9 µM), without a hit: top-dose activity change, negative = inhibition, hits mostly inhibitors; actives 1.2% (n = 300,000); calls by dose curve; tested in HEK293 cells; note: potency is the fitted concentration of half-maximal effect; % is set by controls: 0 for no effect and ±100 for the full control effect; nearly all actives have a fitted effect of over 50% in size
CHX counter = counter-screen for Shiga toxin inhibitors: cycloheximide protein synthesis inhibition; max response, %; cell reporter, cycloheximide protein synthesis inhibition counterscreen; actives 12% (n = 300,000); AID 2314; in the data active = max response mostly above about 13%, no sharp cut-off; inactive = mostly below about 14%; note: read at 38.3 µM for the half of the compounds with a filed dose; 0% is about no effect
MARV entry inh = blocks Marburg virus binding to or entry into cells; Marburg virus pseudotyped entry inhibition, cell reporter; actives 1.8% (n = 300,000); Potency, µM (highest dose often 37.8 µM), for the others: top-dose activity change, negative = inhibition, actives largely listed as inhibitors; AID 540276; calls by dose curve; tested in HEK293 cells; note: potency is the fitted concentration of half-maximal effect; % is set by controls: 0 for no effect and ±100 for the full control effect
* = called active by the depositor; i = inactive; ? = inconclusive; . = not tested or not shown; ! = not confirmed by another sample; [ ] = dose if it differs, or a comment. Unless noted, calls come from the whole dose curve; as a rule, active = well fitted inhibition curve with a large enough effect; inconclusive = small, poorly fitted or top-dose-only effect, or another doubt; inactive = no such curve, though single readings can be large or run the other way.

SMILES	Shiga toxin inh	Pf growth 96h	Pf growth 48h	LASV entry inh	CHX counter	MARV entry inh
Cc1cc(C(=O)Cn2nc(C(=O)O)c3ccccc3c2=O)c(C)n1-c1cccc(C(F)(F)F)c1	-18.2	10.7%	2.1%	5.3%	-1.5	-3.2%[46.1 µM]
Cc1cc(=O)oc(C)c1C(=O)NCCCN1CCN(c2ccc(F)cc2)CC1	-17.1	0.738µM*	?	-4.3%	-1.1	?
CN(C)CCCN(C(=O)c1ccc(Br)s1)c1nc2cc3c(cc2s1)OCO3	-34.1	?	-10.3%	.	-14.0	.
COc1cc(NC(=O)c2cccnc2Sc2ccc(C)c(C)c2)cc(OC)c1OC	-4.8	10.4µM*	?	-11.9%	-5.6	-7.6%
O=C(O)c1ccccc1N/N=C/c1cc(Br)cc(Br)c1O	126.5*	352.5%	168.6%	?	37.4*	14.6µM*
Cc1noc(C)c1CSCC(=O)Nc1cc(Cl)ccc1N1CCCCC1	.	6.57µM*	?	?	.	?
Cc1ccc2c(c1)C1CN(C)CCC1N2C(=O)c1cccc(S(=O)(=O)N2CC(C)CC(C)C2)c1 (configuration not stated)	-8.5	13.1µM*	?	-18.6%	-3.2	?
COc1ccc(/C=C(/C(=O)c2cccs2)N2C=CC=CC2=C(C#N)C#N)cc1	46.8*	56.7%	68.2%	.	41.0*	-1.1%
COc1ccc(NC(=O)CN2C(=O)CCc3cc(S(=O)(=O)N4CCOCC4)ccc32)c(OC)c1	.	.	.	0.1%[46.1 µM]	.	.
COc1ccc(Cl)cc1NC(=O)C/C(C)=N/NC(=O)CCc1ccccc1	-2.6	14.4%	0.8%	?	-2.1	-23.8%[46.1 µM]
O=C(COC(=O)CNC(=O)c1sc2ccccc2c1Cl)NC1CCS(=O)(=O)C1 (configuration not stated)	.	-0.3%	7.8%	16.6%	.	12.7%
Cc1c(C)c2ccc(OCC(=O)NC3CCN(Cc4ccccc4)CC3)cc2oc1=O	-1.3	?	?	-26.4%[46.1 µM]	-5.1	-38.4%[46.1 µM]
Cc1ccc(N(Cc2ccc(C(=O)NCCSc3ccccn3)cc2)S(C)(=O)=O)cc1C	-8.1	0.738µM*	?	15.5%	0.1	-0.8%
COc1ccc(CCc2nnc(CCC(=O)NCc3ccc4ncccc4c3)o2)cc1	33.8	-20.5%	-1.2%	9.7%	17.1*	21.4%[46.1 µM]
CCCCC/C=C\C/C=C\C/C=C\C/C=C\CCCC(=O)NCc1ccoc1	5.2	.	.	.	2.9	.
COc1ccc(NC(=O)CN2C(=O)CN=C(c3ccccc3)c3ccccc32)c(OC)c1	.	.	.	5.5%[46.1 µM]	.	.
CO/C=C\C=C/c1nnn(-c2ccc(Cl)cc2)n1	70.4*	30.9%	38.7%	-10.2%[46.1 µM]	41.3*	?
COc1ccc2sc(SCCCS(=O)(=O)O)[n+](CCCS(=O)(=O)[O-])c2c1	-10.4	?	8.9%	4.2%	-1.7	5.0%
Cc1cccc(C(=O)OCC(=O)Nc2nnc(-c3ccccc3)o2)c1O	.	28.4%	-20.2%	-0.3%	.	?
Cc1ccc(NS(=O)(=O)c2ccc3[nH]c(=O)ccc3c2)cc1N(C)C	.	.	.	7.6%[46.1 µM]	.	.
Clc1cccc(Cl)c1NC1=NCCN1	1.8	12µM*	-14.0%	-11.9%	0.6	?
COc1cccc(CN(C)C(=O)Cc2c[nH]c3ccccc23)c1	22.8	-0.2%	1.2%	14.2%[46.1 µM]	20.2*	?
Cc1ccc(S(=O)(=O)N(C)c2ccc(OC(=O)c3ccc(N4CCCC4=O)cc3)cc2)cc1	-3.9	-18.3%	38.1%	-3.1%	1.7	-1.6%
O=C(CCSCCc1ccccn1)Nc1ccc(Cl)cc1	.	.	.	-24.9%[46.1 µM]	.	.
O=C(Nc1ccc(-c2nc3cccnc3s2)cc1)C1CCCO1 (configuration not stated)	13.2	-9.7%	84.3%	?	17.4	2.59µM*
SMILES	Shiga toxin inh	Pf growth 96h	Pf growth 48h	LASV entry inh	CHX counter	MARV entry inh
O=C(Nc1ccc(N2CCOCC2)cc1N1CCOCC1)c1ncoc1-c1cccc(F)c1	6.1	-25.9%	11.7µM*	.	-4.7	-10.9%[46.1 µM]
CCCC(=O)N1CCN(c2ccc(C(=O)c3ccc(OC)c(Br)c3)cc2F)CC1	-23.2	-15.6%	-3.1%	.	-5.4	.
Cc1cccc(Cn2c(CN3CCN(Cc4ccccc4)CC3)nc3c2c(=O)[nH]c(=O)n3C)c1	-7.6	1.85µM*	6.57µM*	.	-3.9	.
O=c1[nH]c(=S)[nH]c2c1C(c1ccc(Br)cc1)c1c([nH]c(=S)[nH]c1=O)O2	-6.5	5.6%	29.7%	0.0%[46.1 µM]	0.5	0.1%[46.1 µM]
COC(=O)c1sc(N2C(=O)C(O)=C(C(=O)c3ccc(C)o3)C2c2ccc([N+](=O)[O-])cc2)nc1C (configuration not stated)	69.4*	-2.3%	139.8%	.	39.0*	.
COc1ccc(OC)c(S(=O)(=O)N2CCC(C(=O)NCc3ccccc3OC)CC2)c1	1.1	20.6%	?	5.0%	3.1	0.0%
CC(C)(C)c1ccc(C(=O)O[C@H]2[C@H](Cc3ccccc3)NS(=O)(=O)[C@H]3C[C@@H]4C=C[C@]23O4)cc1	.	11.7µM*	13.1µM*	.	.	-2.4%
CSc1ccc(/C=C(\NC(=O)c2ccc(C)cc2)C(=O)Nc2cccc(C)c2)cc1	15.0	-12.1%	11.4%	-8.4%	-2.5	-5.1%
COc1cccc(/C=N/N2CCN(Cc3ccccc3)CC2)c1O	27.7	7.38µM*	9.8%	11.8%	24.4*	3.7%
CCNc1c(C(=O)O)ccc2c1C(=O)c1ccccc1C2=O	15.3	71.0%	10.2%	21.1%	-3.4	-3.6%
COc1ccc2ccccc2c1CNC(=O)CC1C(=O)NCCN1CC(C)C (configuration not stated)	-10.3	?	?	-24.4%	1.1	-27.5%[46.1 µM]
Cc1nc(N2CCOCC2)[nH]c(=O)c1C	5.6	37.0%	39.7%	11.6%[46.1 µM]	5.7	3.3%[46.1 µM]
COc1ccccc1C(=O)CSc1ccccn1	94.3*	95.0%	89.2%	13.7%	27.1*	11.5%[46.1 µM]
COc1ccc(/C=C/C(=O)Nc2ccc(Cl)c(Cl)c2)cc1	.	.	.	5.8%[46.1 µM]	.	.
Cc1ccc(C(=O)C(c2ccccc2)N2Cc3ccccc3C2=N)cc1 (configuration not stated)	11.3	10.4µM*	?	?	1.8	?
CC(C)c1nnc(NC(=O)CCC(=O)N2CCN(c3ccc(Cl)cc3)CC2)s1	-14.5	?	-5.4%	-11.8%[46.1 µM]	-4.0	-27.0%[46.1 µM]
Cn1c(=O)[nH]c(=O)c2c1nc(CN1CCOCC1)n2Cc1ccccc1	28.9	?	4.1%	-6.9%	-1.5	4.4%
Cn1nc(C(=O)NC2CCCCCC2)ccc1=O	-25.4	-8.1%	13.3%	-0.3%	8.5	-1.3%
Cc1ccc2oc3c(c(=O)c2c1)C(c1cccc(Br)c1)N(Cc1ccco1)C3=O (configuration not stated)	-10.6	13.1µM*	-24.8%	-25.1%[14.3 µM]	-3.9	?
O=C1CSC(=S)N1CC1CCCO1 (configuration not stated)	-9.6	-11.6%	-25.1%	-17.1%	-4.7	-23.3%
Cc1ccc(-c2cc(-c3c(C)nn(C)c(=O)c3N)[nH]n2)cc1	29.9	?	?	.	25.5*	.
CC(C)n1nc(C(=O)OCC(=O)c2c[nH]c3ccccc23)c2ccccc2c1=O	-4.7	6.57µM*	.	-13.9%	10.5	?
CNC(=S)N/N=C1\C(=O)c2cccc3cccc1c23	22.5	?	0.0%	-24.2%	22.8*	-5.1%
CN(C(=O)COc1ccccc1)c1nnc(C23CC4CC(CC(C4)C2)C3)s1	17.2	?	?	10.0%	5.5	8.2%
CCCn1c(N2CCN(Cc3cccc(C)c3)CC2)nc2c1c(=O)[nH]c(=O)n2C	-6.5	1.85µM*	.	.	-2.8	.
CCc1ccc(CN2CCC(Oc3ccc(C(=O)N4CCCC4)cc3)CC2)cc1	6.4	?	9.28µM*	-24.8%	10.7	-21.2%
CCn1nc(C(=O)OCC(=O)c2c[nH]c3ccccc23)c2ccccc2c1=O	-10.4	7.38µM*	4.65µM*	-0.8%	-0.8	-3.6%

Assay outcomes (PubChem BioAssay)
